# About 79,000 compounds went through this panel and 15% of them were active in at least one assay; those are over-represented in the sample as a whole. A number with no mark means an inactive call. Active and inactive are the calls of the source. No stated cut-off is given here; in the data, active means growth inhibition above about 70%; inactive means the rest.
# What was measured:
# [1] = NCI Yeast Anticancer Drug Screen. Data for the rad50 strain (AID 155);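 further: 0% = growth of vehicle-only cultures of the same strain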; settings: S. cerevisiae rad50 strain growth inhibition; at 50.0 µM; active compounds read high
# In short: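 DNA repair mutant yeast, compound exposure, growth read-out; inhibition is taken relative to vehicle.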
# [2] = NCI Yeast Anticancer Drug Screen. Data for the mec2-1 strain (AID 157); settings: S. cerevisiae mec2-1 strain, at 50.0 µM, active compounds read high
# In short: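 Mutant yeast (mec2-1) grown with compound; growth inhibition relative to vehicle control reported.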
# [3] = NCI Yeast Anticancer Drug Screen. Data for the sgs1 mgt1 strain (AID 161);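 further: 0% = growth of cultures given vehicle only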; settings: S. cerevisiae sgs1 mgt1 strain, at 50.0 µM, active compounds read high
# In short: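 This yeast growth screen uses a strain with defined DNA-repair lesions; compound-treated growth is compared with vehicle-treated growth.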
# [4] = NCI Yeast Anticancer Drug Screen. Data for the cln2 rad14 strain (AID 165);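 further: 0% = growth equal to vehicle treated cultures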; settings: S. cerevisiae cln2 rad14 strain, at 50.0 µM, active compounds read high
# In short: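 Readout is yeast growth inhibition versus vehicle-treated controls, using a strain with cln2 and rad14 alterations exposed to compound.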
# [5] = NCI Yeast Anticancer Drug Screen. Data for the bub3 strain (AID 167); settings: S. cerevisiae bub3 mutant strain, at 50.0 µM, active compounds read high
# In short: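 In this screen, a yeast mutant lacking normal mitotic checkpoint function is challenged with compound. Relative growth versus vehicle gives the inhibition value.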
# [6] = NCI Yeast Anticancer Drug Screen. Data for the mlh1 rad18 strain (AID 175); settings: S. cerevisiae mlh1 rad18 strain growth inhibition; at 50.0 µM; active compounds read high
# In short: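 Genetically defined yeast (DNA repair-deficient) exposed to compounds; growth inhibition determined relative to vehicle.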
SMILES,growth inhibition [1],growth inhibition [2],growth inhibition [3],growth inhibition [4],growth inhibition [5],growth inhibition [6]
OCCNCN(CNCCO)c1nc(N(CNCCO)CNCCO)nc(N(CNCCO)CNCCO)n1,55.6%,19.7%,32.6%,-49.5%,2.8%,12.4%
NC(=O)N/N=C(/CC1C(=O)Oc2ccccc21)c1ccccc1O (stereo unspecified),-8.35%,-4.7%,-9.7%,-14.3%,-24.9%,14%
CSc1nc(NC2OC(CO)C(O)C(O)C2O)cc(=O)[nH]1 (stereo unspecified),3.5%,4.2%,2.85%,-9.8%,7.5%,-2.9%
O=C(O)/C=C(\CC(=O)O)C(=O)O,12.8%,11.9%,-21.9%,8.15%,-21.1%,1.15%
NS(=O)(=O)c1ccc(NC(NC(=O)C(C(F)(F)F)C(F)(F)F)(C(F)(F)F)C(F)(F)F)cc1,16.6%,15.1%,-6.2%,-8.25%,5.15%,-0.8%
O=C(Nc1ccc(Cl)cc1[N+](=O)[O-])Oc1ccc(-c2ccccc2)cc1Cl,99.5% (active),99.7% (active),99.7% (active),99% (active),99.4% (active),99.7% (active)
O=CNC1(c2ccccc2)CCCCC1,2%,-37%,-12.2%,16.4%,4.6%,4.85%
O=C(ON=C1c2ccccc2C(Br)C(Br)c2ccccc21)c1ccccc1 (stereo unspecified),38%,16.9%,35.7%,17.6%,49%,30.6%
CC(O)CCCCC(O)CCC[C@H](O)[C@H]1CCC([C@H]2CCC([C@@H](O)CCCCCCCCCCCCC3=C[C@H](C)OC3=O)O2)O1 (stereo partly specified),40.9%,29.1%,71.2% (active),85.5% (active),-16.7%,81.7% (active)
CSC(=S)n1nc(-c2ccccc2)c(N=Nc2cccc(Cl)c2Cl)c1-c1ccccc1,90.2% (active),95.5% (active),94% (active),94.5% (active),93% (active),95.2% (active)
COc1ccc2c(c1)-c1c3c(cc4ccnc(c14)C2=O)OCO3,91.7% (active),93% (active),93.4% (active),91.5% (active),92% (active),91.8% (active)
CC1=CN2C(c3ccc(Cl)cc3)=NON(c3ccc(C)cn3)C2C=C1 (stereo unspecified),-21.6%,-4.75%,0.65%,-50.8%,5.25%,8.35%
NNC(=O)c1ccc2ccccc2c1O,17.4%,14.8%,17.1%,0.05%,22.1%,49%
COc1cc(C)c(OC)c(C/C=C(\C)CC2=C(CC(C)(C)O)C(=O)[C@]3(C)CCC[C@]3(C)C2)c1,33.6%,25.8%,13.7%,4.35%,16.5%,12.4%
N#CC(c1ccc(N)cc1)c1ccc(F)cc1 (stereo unspecified),15.6%,-16.8%,22.2%,27.2%,-0.6%,26.2%
CC1C(O)CC23COC(=O)C2=CCCC3C1(C)CCC1=CC(=O)OC1 (stereo unspecified),-8.6%,-38.9%,-26.2%,-7%,-42%,-20.9%
CCOC(=O)N1CCNCCN(C(=O)OCC)CCNCC1,-3.95%,2.3%,-4.3%,0.7%,-4.5%,24.1%
C[P+](Cc1ccc([N+](=O)[O-])cc1)(c1ccccc1)c1ccccc1,-2.85%,-19.1%,-3.15%,-1.7%,-9.8%,-7.15%
O=C(O)CNc1ccccc1.[Cu+2],-38.5%,-28.1%,-51.5%,6.95%,-35.9%,-15.8%
COc1ccc(/C=C2\NC(=O)NC2=O)cc1Br,11.8%,10.4%,2.65%,7%,9.1%,8.5%
CCOC(=O)c1c(O)csc1N,7.85%,5.45%,3.8%,-16.9%,-20.6%,10.7%

SMILES,growth inhibition [1],growth inhibition [2],growth inhibition [3],growth inhibition [4],growth inhibition [5],growth inhibition [6]
CS(=O)(=O)N(CCC#N)c1ccc(/C=N/NC(=O)CC(=O)Nc2cccc(Cl)c2)cc1,-6.75%,18.1%,10.7%,19.6%,-6.15%,8.65%
Nc1ncncc1Oc1ccccc1,8.25%,-5.35%,-0.2%,-33.6%,4.05%,-14.4%
O=C(CCCCCCCCC(=O)NO)NO,-10.8%,0.45%,-2.9%,4%,-2.95%,-2.5%
CC[C@H](/C=C/[C@@H](C)[C@H]1CC[C@H]2[C@@H]3CC[C@@H]4CC(=O)CC[C@]4(C)[C@H]3CC[C@]12C)C(C)C,29.9%,-13.8%,9.6%,1.15%,35.5%,34%
CCc1cccc(C(C)CC)c1NC(=O)CC1C(=O)Nc2ccccc2S1=O (stereo unspecified),15.2%,0.65%,7.2%,18.1%,32.5%,15.2%
CC(C)=CC1C(C(=O)SCc2cc3c(cc2Br)OCO3)C1(C)C (stereo unspecified),0.95%,-6.05%,-10.2%,6.25%,5.6%,6.5%
CSc1ccccc1C1CCCCCC1O (stereo unspecified),11%,12.8%,5.65%,12.8%,-30.6%,10.1%
O=C(NCCCCC(Br)C(=O)O)c1ccccc1 (stereo unspecified),-30%,-5.5%,-33.4%,-53.2%,-1.55%,-34.9%
CC(=O)c1cccc(NC(=O)C(=O)C(C(=O)NN)c2ccccc2)c1 (stereo unspecified),11.4%,11.1%,-5.2%,4.2%,23%,15.9%
CCCCCCCCCCCCCCCCN(O)C(=O)c1cnc[nH]1,29.8%,26.6%,30.2%,25.4%,11.1%,22.6%
Cc1cc(NCCN(C(C)C)C(C)C)nc(Nc2nc3cc(Cl)c(Cl)cc3[nH]2)n1,75.8% (active),39.2%,77.8% (active),11.7%,23.1%,55.6%
[N-]=[N+]=CC(=O)CCN1C(=O)c2ccccc2C1=O,-9.85%,-0.85%,-4.75%,-3.85%,1.15%,-1.55%
CCCC(=O)OC1=CC(=O)c2ccccc2C1=O,22.9%,16.6%,29.1%,26.5%,-10.2%,6.3%
CCC(C)C(NN)C(=O)O (stereo unspecified),0.7%,-5.55%,-22.4%,-24.6%,0%,-37.3%
Cc1cccc(N=C/C=C/c2ccccc2)c1C,0.85%,-6.4%,-20.7%,-50.6%,-4.7%,-5.85%
Cc1cc(N(CCC#N)CCC#N)ccc1/C=C1N=C(/C=C/c2ccccc2)OC(=O)N\1,14.7%,-5%,4.7%,-10.1%,1.15%,-13.7%
CCN(CC)[Si](C)(C)N(CC)CC,-20.2%,-24.4%,-1.2%,-41%,-4.5%,8.1%
Cc1c(Cl)ccc2nc3ccccc3nc12,32.4%,18.8%,12.7%,-4.85%,61.6%,34.5%
COc1ccc(/C=C2\CCCC(C(NO)c3ccc(OC)cc3)C2=NO)cc1 (stereo unspecified),13.6%,-33.4%,26.8%,1.15%,22.8%,18.2%
CC(/C=C/c1ccccc1)=N\N=C(C)\C=C\c1ccccc1,0.45%,-20.2%,-31.4%,20.9%,-37.8%,-23.4%
